The values below come from PubChem BioAssay (NCATS).

Structures are written as SMILES. Results filed as inconclusive are left out. A call without a number means that no potency is given here. Calls of active or inactive are those of the source. The call rests on the fitted dose curve; in most records, active means well fitted inhibition curve with a large enough effect; inconclusive means small, poorly fitted or top-dose-only effect; inactive means flat fitted curve, though single readings scatter.

Sequence of Glutathione peroxidase 1 (Homo sapiens) (P07203 whole entry, looked up): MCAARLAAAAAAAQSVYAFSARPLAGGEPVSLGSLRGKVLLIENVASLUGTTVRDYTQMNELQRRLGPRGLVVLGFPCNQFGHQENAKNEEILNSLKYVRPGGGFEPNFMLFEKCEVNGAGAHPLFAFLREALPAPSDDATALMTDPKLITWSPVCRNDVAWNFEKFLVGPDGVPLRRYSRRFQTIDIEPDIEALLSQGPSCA

The target of the assay is Glutathione peroxidase 1 (Homo sapiens) (UniProt P07203). Description: Primary qHTS Assay for Inhibitors of Recombinant Selenoprotein Glutathione Peroxidase 1 (GPX1) (AID 1845191). Further: nearly all actives have a fitted effect of over 65% in size. To be noted: recombinant GPX1, GR-coupled NADPH fluorescence, 15 min; series mostly up to 48.8 µM. Put shortly:
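GPX1 10 nM, GR 100 nM, GSH 1 mM, NADPH 0.5 mM, CHP 0.5 mM (final). 30-min cpd preincubation, RT. Ex340/Em450 read t=0, t=15 min.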
For orientation: qHTS replaces the single test concentration by a dilution series.
For the compound `CC1=C2[C@@H]([C@H](C)CC[C@H]2/C=C(\C)C(=O)O)[C@H](O)C1`, the Potency result is “inactive”.

Turning to `CC(C)=CCC/C(C)=C/CC/C(C)=C/CC[C@]1(C)CCc2cc(O)cc(C)c2O1`, the Potency result was “inactive”.

Take `COc1cc(/C=C/C(=O)OC[C@H]2O[C@H](O[C@]3(CO)O[C@H](CO)[C@@H](O)[C@@H]3O)[C@H](O)[C@@H](O)[C@@H]2O)cc(OC)c1O`: the Potency entry is “inactive”.

With `C=C(C)[C@@H]1CC[C@](C)(O)[C@@H](OC(=O)c2ccccc2)C1`, the Potency entry is “inactive”.

Consider `C=CC1(C)C=C2C(O)CC3C(C)(C(=O)O)CCCC3(C)C2CC1` (stereo not drawn), for which the Potency result was “inactive”.

Take `CC1(C)CCC(C)(C)c2cc([C@@H](O)C(=O)Nc3ccc(C(=O)O)cc3F)ccc21`: the Potency entry is “inactive”.

Take `CCCn1cnc2c(NCc3ccccc3)nc(N[C@H](CC)CO)nc21`: the Potency entry was “inactive”.

Turning to `C=CCc1ccc(O[C@@H]2O[C@H](CO[C@@H]3O[C@@H](C)[C@H](O)[C@@H](O)[C@H]3O)[C@@H](O)[C@H](O)[C@H]2O)cc1`, the Potency result is “inactive”.

Turning to `CC1=C(C)C(=O)OC(C(C)C2C(O)CC3C4C5OC5C5(O)CC(OC6OC(CO)C(O)C(O)C6O)CC(O)C5(C)C4CCC32C)C1` (stereo not drawn), the Potency entry is “inactive”.

For `COC(=O)[C@]12C(=O)C(C)=C(O)[C@@]1(C)C(C)=CC1[C@@]34CC[C@@H](OC(C)=O)C(C)(C)C3[C@H](C[C@]12C)OC4=O` (stereo partly drawn), the Potency result is “inactive”.

Regarding `CCCCS(=O)(=O)Nc1ncnc(OCCOc2ncc(Br)cn2)c1-c1ccc(Br)cc1`, the Potency result is “inactive”.

Turning to `CC(C)(O)c1ccc2c(c1)C(=O)CC1[C@](C)(CO)CCC[C@]21C` (stereo partly drawn), the Potency entry was “inactive”.

For the compound `COc1cc(C/C(=C/NC(C)=O)N(CC(=O)Cc2ccccc2)C(C)=O)cc2c1OCO2`, the Potency result is “inactive”.

As to `CC(C)=CCCC1(C)Oc2cc3c(c4c2C2C(O4)C(C)(O)CCC21)CN(C(CCC(=O)O)C(=O)O)C3=O` (stereo not drawn), the Potency result is “inactive”.

Take `CC(/C=C/C1(O)C2(C)COC1(C)CC(=O)C2)O[C@@H]1O[C@H](CO)[C@@H](O)[C@H](O)[C@H]1O` (stereo partly drawn): the Potency entry is “inactive”.

`C[C@@H]1CC[C@]2(C)C3(C)CC[C@@]2(OC3=O)[C@@]12C[C@H](c1ccoc1)OC2=O`: the Potency entry is “inactive”.

Consider `Cc1coc2c1CC1OC1(C)CCC1OC1(C)C2` (stereo not drawn), for which the Potency result is “inactive”.

Turning to `CC1(C)CC[C@]2(C(=O)O)CC[C@]3(C)C(=CCC4[C@@]5(C)C[C@@H](O)[C@H](O)C(C)(C)C5CC[C@]43C)[C@@H]2[C@@H]1O` (stereo partly drawn), the Potency result was “inactive”.

For `COC(=O)[C@@]1(C)CC[C@]2(C(=O)O[C@@H]3O[C@H](CO)[C@@H](O)[C@H](O)[C@H]3O)CC[C@]3(C)C(=CCC4[C@@]5(C)CC[C@H](O[C@@H]6O[C@H](C(=O)O)[C@@H](O)[C@H](O)[C@H]6O)C(C)(C)C5CC[C@]43C)[C@@H]2C1` (stereo partly drawn), the Potency result was “inactive”.

In the case of `COc1cc(N2CCC(N(C)C)CC2)ccc1Nc1ncc(Cl)c(Nc2ccccc2P(C)(C)=O)n1`, the Potency entry was “inactive”.

`C=C1CCC2C(C)(C)C(O)CCC2(C)C1CCC(C)CCOC(=O)CCC(=O)O` (stereo not drawn): the Potency entry was “inactive”.

Consider `Cc1cc(Nc2ncc(Cl)c(Nc3ccccc3S(=O)(=O)C(C)C)n2)c(OC(C)C)cc1C1CCNCC1`, for which the Potency entry was “inactive”.

In the case of `C=C1CC2(C(=O)O)CC1CCC2C1(C)CCCC2(C)C(=O)OC(O)C21` (stereo not drawn), the Potency result is “inactive”.

As to `COc1ccc(C(=O)O[C@H]2CC(C)=CC[C@@]3(C)[C@@H](OC(C)=O)C[C@@](O)(C(C)C)[C@H]23)cc1`, the Potency entry is “inactive”.

Take `C=C(C)C(C)C1OC23CC4(CO2)C(CCC2C5(C)CCC(OC6OCC(O)C(OC7OC(CO)C(O)C(OC8OCC(O)C(O)C8O)C7O)C6OC6OC(CO)C(O)C6O)C(C)(C)C5CCC24C)C3C(C)(O)C1OC(C)=O` (stereo not drawn): the Potency entry was “inactive”.

Turning to `CC1CCC(=O)CC(O)C(O)CC(=O)O1` (stereo not drawn), the Potency result was “inactive”.

Consider `CCOc1ccc(C(Nc2ccccn2)c2ccc3ccc(C)nc3c2O)cc1C` (stereo not drawn), for which the Potency result was “inactive”.

Regarding `C=CCc1ccc(O[C@@H]2O[C@H](CO)[C@@H](O)[C@H](O)[C@H]2O)c(OC)c1`, the Potency entry was “inactive”.

As to `O=C(O)C[C@H]1CCC(=O)[C@@H]1C/C=C\CCOC1OC(CO)C(O)C(O)C1O` (stereo partly drawn), the Potency entry was “inactive”.

As to `OCCc1ccc(O[C@@H]2O[C@H](CO)[C@@H](O)[C@H](O)[C@H]2O)c(O)c1`, the Potency entry was “inactive”.

Turning to `C[C@@H]1CC[C@]2(C(=O)O[C@@H]3O[C@H](CO)[C@@H](O)[C@H](O)[C@H]3O)CC[C@]3(C)C(=CCC4[C@@]5(C)C[C@@H](O)[C@H](O)C(C)(C)C5CC[C@]43C)C2[C@]1(C)O` (stereo partly drawn), the Potency entry was “inactive”.

With `COc1cccc2c1CCC[C@H]2CN(C)CCc1ccc2ccoc2c1`, the Potency entry is “inactive”.

In the case of `C=C(C)C(=O)O[C@H]1C[C@@](C)(OC(C)=O)[C@@]2(O)CC[C@@](C)(O)[C@H](OC(C)=O)[C@@]23OC(=O)C(COC)=C13`, the Potency result was “inactive”.
